# From PubChem BioAssay (NCI)
# This is part of a sample that, as a whole, favours compounds with a hit. Of some 83,000 tested, about 20% had one in any assay.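 A percent growth of 40 corresponds to 60% growth inhibition; 0 means no net growth; -100 means all cells died. Active threshold: below 10.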 Values without a mark were called inactive. Calls of active or inactive are those of the source.
# Test system: MDA-MB-468 breast
# Test: NCI-60 one-dose screen, 48 h (100 = growth as untreated, 0 = no growth, -100 = all killed)
# Conditions: 10 µM unless noted
row,SMILES,growth
1,COc1cc2c(c(OC)c1OC)-c1ccc(N)c(=O)cc1[C@@H](NC(C)=O)CC2,0.226% (active)
2,CC(C)NS(=O)(=O)/N=C1\NC(=O)NC1=C(Cl)Cl,60.6%
3,C=CC(=O)N1CCC[C@H](n2c(=O)n(-c3ccc(Oc4ccccc4)cc3)c3c(N)ncnc32)C1,0.223% (active)
4,Nc1c(C(=O)Nc2cccc(Cl)c2)sc2nc3c(cc12)CCCC3,74.2%
5,COc1ccc(C2CC(c3ccc(OC)cc3OC)=NN2c2ccc(S(N)(=O)=O)cc2)cc1 (stereo not drawn),64.8%
6,COc1cc2nc(-c3ccc(-c4nn[nH]n4)cc3)[nH]c(=O)c2cc1OC,104%
7,COc1ccc(S(=O)(=O)c2ccc(C(N)=O)cc2)cc1NC(=O)c1[nH]c(C)c2c1CCCCC2=O,31.9%
8,CCOCCNc1ccc(S(=O)(=O)c2ccc(N)cc2)cc1N,95.9%
9,CC1=C2[C@@H](CC1)[C@]1(C)O[C@@](C3CCCCC3)(C[C@H]1OC(=O)CO)[C@H]2OC(=O)/C=C/c1ccccc1,87.6%
10,S=C1CCSC(=S)N1CCCN1C(=S)CCSC1=S,37.8%
11,CN(C)c1ccc(/C=C\c2cccc[n+]2C)cc1,4.18% (active)
12,COc1cc(-c2nn(C(=O)NCCN3CCN(C)CC3)cc2-c2ccncc2)ccc1Cl,60.9%
13,COC(=O)[C@]12CC[C@@H](C)[C@H](C)[C@@H]1C1=CC[C@@H]3[C@@]4(C)C(C=O)=C[C@@](C)(COC(C)=O)[C@@H]4[C@H](O)C[C@@]3(C)[C@]1(C)CC2,-19.2% (active)
